Measured values reported in the supplement of paper PMC7366291.
Where a name gives a salt, the structure may show the parent alone. ± gives the standard deviation or the standard deviation of the averaged measurements.

Key:
Details in all cases: 25 µM; exposure: 24-48 hpf
[1] = tested on: Danio rerio Tg(wt1b:EGFP) embryo, pronephros; experiment: glomerular separation, fold change vs DMSO control; higher = glomeruli further apart (abnormal)
Method in brief: (§1)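 Dechorionated Tg(wt1b:EGFP) zebrafish embryos were kept from 24 to 48 hpf at 28.5°C in HEPES-buffered E3 containing 0.003% PTU, 0.5% DMSO and 25 μM compound. The pronephroi were then imaged from the dorsal side in agarose-filled 96-well plates at 470 nm with 10 z-slices, and 16 reference points were placed by hand on maximum projections in Fiji so that a macro could calculate distances and angles. Values lying more than 2 SD from the mean of a feature were discarded. Every feature is given as a fold change against the mean of DMSO-treated embryos from the same day.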

[2] = tested on: Danio rerio Tg(wt1b:EGFP) embryo, pronephros; experiment: glomerular width (mean of left and right), fold change vs DMSO control; higher = wider glomerulus
Method in brief: as §1

[3] = tested on: Danio rerio Tg(wt1b:EGFP) embryo, pronephros; experiment: fraction of imaged embryos annotated as normal kidney; higher = less nephrotoxic; extreme values may be limits of the assay
Method in brief: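 Embryos of the Tg(wt1b:EGFP) zebrafish line were dechorionated and held in 12-well plates with 25 μM compound in 0.5% DMSO and 5 mM HEPES-buffered E3 containing 0.003% PTU, from 24 to 48 hpf at 28.5°C. Larvae were then anaesthetised with tricaine, set dorsal side up in agarose-filled 96-well plates, and their pronephroi imaged by widefield fluorescence at 470 nm over 10 z-slices. Each value is the fraction of embryos per treatment placed in the normal-kidney category after manual annotation of maximum projections.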

[4] = tested on: Danio rerio Tg(wt1b:EGFP) embryo, pronephros; experiment: pronephric angle neck segment to proximal convoluted tubule (mean of left and right), fold change vs DMSO control; higher = larger pronephric angle
Method in brief: as §1

Row | SMILES | glomerular separation [1] | glomerular width [2] | fraction of imaged embryos annotated as normal kidney [3] | pronephric angle neck segment [4]
1 | CC(=O)O[C@H]1C(=O)[C@@]2(C)[C@H]([C@H](OC(=O)c3ccccc3)[C@]3(O)C[C@H](OC(=O)[C@H](O)[C@@H](NC(=O)c4ccccc4)c4ccccc4)C(C)=C1C3(C)C)[C@]1(OC(C)=O)CO[C@@H]1C[C@@H]2O [Paclitaxel] | 1.59 ± 0.55 | 1.06 ± 0.015 | 1 | 0.964 ± 0.021
2 | CN(C)[C@@H]1C(O)=C(C(N)=O)C(=O)[C@@]2(O)C(O)=C3C(=O)c4c(O)ccc(Cl)c4[C@@H](O)[C@H]3C[C@@H]12 [Demeclocycline hydrochloride] | 0.928 ± 0.36 | 0.999 ± 0.045 | 0.5 | 1.06 ± 0.013
3 | CCN(CC)CCNC(=O)c1cc(S(C)(=O)=O)ccc1OC [Tiapride hydrochloride] | 1.1 ± 0.29 | 0.902 ± 0.073 | 0.909 | 1.036 ± 0.0056
4 | CC(=O)O[C@]1(C(C)=O)CC[C@H]2[C@@H]3C=C(C)C4=CC(=O)CC[C@]4(C)[C@H]3CC[C@@]21C [Megestrol acetate] | 1.27 ± 0.82 | 0.864 ± 0.029 | 0.917 | 0.9907 ± 0.0078
5 | CC(C)(S)C(N)C(=O)O (racemic) [D,L-Penicillamine] | 1.31 ± 0.71 | 1.03 ± 0.015 | 0.583 | 0.996 ± 0.025
6 | C[C@@H]1[C@H](O)[C@@H](C)/C=C/C=C/C=C/C=C/C=C/C=C/C=C/[C@H](O[C@@H]2O[C@H](C)[C@@H](O)[C@H](N)[C@@H]2O)C[C@@H]2O[C@](O)(C[C@@H](O)C[C@@H](O)[C@H](O)CC[C@@H](O)C[C@@H](O)CC(=O)O[C@H]1C)C[C@H](O)[C@H]2C(=O)O [Amphotericin B] | 3.69 ± 2.9 | 0.907 ± 0.13 | 0 | 1.59 ± 0.016
7 | N/C(=N\C(=O)c1nc(Cl)c(N)nc1N)NCc1ccccc1 [Benzamil hydrochloride] | 0.935 ± 0.43 | 1.05 ± 0.019 | 0.917 | 0.98 ± 0.018
8 | CCCC(C(=O)OCCN(CC)CC)(c1ccccc1)c1ccccc1 [Proadifen hydrochloride] | 0.771 ± 0.16 | 1.09 ± 0.071 | 0.889 | 1.03 ± 0.037
9 | CCc1cccc2c3c([nH]c12)C(CC)(CC(=O)O)OCC3 (centres undefined) [Etodolac] | 1.66 ± 0.82 | 0.954 ± 0.025 | 0.636 | 1.13 ± 0.055
10 | CCCCOC(=O)c1ccc(N)cc1 [Butamben] | 1.07 ± 0.41 | 1.04 ± 0.12 | 0.917 | 0.9834 ± 0.0087
11 | CC(C)(CO)C(O)C(=O)NCCCO (centres undefined) [Panthenol (D)] | 0.954 ± 0.35 | 1.001 ± 0.0062 | 0.75 | 1.008 ± 0.005
12 | Nc1ccn([C@@H]2O[C@H](CO)[C@@H](O)[C@@H]2O)c(=O)n1 [Cytarabine] | 0.773 ± 0.16 | 1.06 ± 0.016 | 0.917 | 0.998 ± 0.015
13 | N#Cc1cc(NC(=O)C(=O)O)c(Cl)c(NC(=O)C(=O)O)c1 [Lodoxamide] | 1.24 ± 0.55 | 0.9808 ± 0.0037 | 0.917 | 1.05 ± 0.059
14 | COc1ccc(OC)c(C(O)CNC(=O)CN)c1 (centres undefined) [Midodrine hydrochloride] | 0.483 ± 0.2 | 1.2 ± 0.062 | 0.833 | 0.765 ± 0.013
15 | CN(C)CCCN1c2ccccc2Sc2ccccc21 [Promazine hydrochloride] | 1.25 ± 0.35 | 1.044 ± 0.0041 | 0.75 | 0.962 ± 0.047
16 | CCN(CC)CC#CCOC(=O)C(O)(c1ccccc1)C1CCCCC1 (centres undefined) [Oxybutynin chloride] | 1.32 ± 0.54 | 1.04 ± 0.022 | 1 | 0.985 ± 0.028
17 | Fc1ccc(C(c2ccc(F)cc2)N2CCN(C/C=C/c3ccccc3)CC2)cc1 [Flunarizine dihydrochloride] | 1.22 ± 0.69 | 0.932 ± 0.0099 | 0.364 | 0.937 ± 0.017
18 | COc1ccc(C(=O)CC(=O)c2ccc(C(C)(C)C)cc2)cc1 [Avobenzone] | 0.991 ± 0.29 | 1.05 ± 0.063 | 0.667 | 1.005 ± 0.0096
19 | N[C@@H](Cc1ccc(O)c(O)c1)C(=O)O [Levodopa] | 1.02 ± 0.31 | 1.06 ± 0.048 | 0.917 | 0.972 ± 0.018
20 | CC(=O)N[C@@H](CC(C)C)C(=O)O [N-Acetyl-L-leucine] | 1.02 ± 0.21 | 1.075 ± 0.0078 | 0.917 | 0.993 ± 0.013
21 | COc1cc(-c2ccc(=O)[nH]n2)ccc1OC(F)F [Zardaverine] | 1.12 ± 0.48 | 0.9712 ± 0.0072 | 0.583 | 0.994 ± 0.013
22 | CCOC(=O)n1ccn(C)c1=S [Carbimazole] | 1.35 ± 0.58 | 0.997 ± 0.029 | 0.667 | 1.052 ± 0.0026
23 | CCOC(=O)[C@H](CCc1ccccc1)N[C@@H](C)C(=O)N1CCC[C@H]1C(=O)O [Enalapril maleate] | 0.704 ± 0.19 | 1.01 ± 0.03 | 0.667 | 0.9423 ± 0.0071
24 | COCCCC/C(=N\OCCN)c1ccc(C(F)(F)F)cc1 [Fluvoxamine maleate] | 1.05 ± 0.39 | 0.91 ± 0.015 | 1 | 0.996 ± 0.018
25 | Cc1cccc(C)c1OCC(C)N (centres undefined) [Mexiletine hydrochloride] | 0.9 ± 0.27 | 0.98 ± 0.033 | 0.917 | 0.98 ± 0.041
26 | C[C@@H](c1ncncc1F)[C@](O)(Cn1cncn1)c1ccc(F)cc1F [Voriconazole] | 0.875 ± 0.21 | 1.02 ± 0.015 | 0.5 | 1.01 ± 0.027
